# Test results reported in the supplement of paper PMC6522484.
# ± gives the standard deviation of the averaged measurements.
# Key:
# DLD1 [1] = assay: cell viability (CellTiter-Glo) relative to plate median (fraction of plate median); higher = more viable cells; conditions: 5 µM; treatment time 24 h; reporter: 7TFP
# Outline: (§1)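 Colorectal cancer cell lines stably carrying lentiviral TCF/Wnt firefly luciferase reporters (7TFP or TCF4/Wnt) were plated in 384-well plates and, 24 h later, given library compounds at a final 5 µM for 24 h. Firefly luciferase or CellTiterGlo luminescence was read on parallel plates with a Tecan F500 reader. Each well's signal was normalised to the plate median in webcellHTS2 (additive, without log transformation). Values are the mean of two independent replicates.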
# HCT116 = assay: as above; conditions: 5 µM; treatment time 24 h; reporter: TCF4/Wnt
# Outline: as §1
# SW480 [2] = assay: as above; conditions: 5 µM; treatment time 24 h; reporter: 7TFP
# Outline: as §1
# DLD1 [3] = assay: TCF/Wnt firefly luciferase reporter signal relative to plate median (fraction of plate median); higher = higher Wnt reporter signal; conditions: 5 µM; treatment time 24 h; reporter: 7TFP
# Outline: as §1
# SW480 [4] = assay: as above; conditions: 5 µM; treatment time 24 h; reporter: 7TFP
# Outline: as §1
Structure (SMILES),cell viability (DLD1 [1]),cell viability (HCT116),cell viability (SW480 [2]),TCF/Wnt firefly luciferase reporter signal (DLD1 [3]),TCF/Wnt firefly luciferase reporter signal (SW480 [4])
O=C1OCC(Cc2ccccc2)C1c1ccccc1 (stereo not given) [3-Benzyl-2-phenyl-butyrolactone],1.07 ± 0.085,1.01 ± 0.014,0.978 ± 0.045,0.917 ± 0.12,1.1 ± 0.078
CCCCC[C@H](CC(=O)O)C(=O)O,0.996 ± 0.091,0.953 ± 0.095,0.974 ± 0.03,1.15 ± 0.085,1.03 ± 0.021
CCC[C@@H]1C[C@@H](C(=O)N[C@@H]([C@H]2O[C@H](SC)[C@H](O)[C@@H](O)[C@H]2O)[C@@H](C)O)N(C)C1,1.05 ± 0.12,1.03 ± 0.021,1.035 ± 0.0071,0.934 ± 0.015,1.04 ± 0.083
COc1ccc(-c2cc(=O)c3c(OC)c(OC)c(OC)c(OC)c3o2)cc1,1 ± 0.064,0.932 ± 0.059,1.05 ± 0.05,1.13 ± 0.042,0.961 ± 0.0028
C[C@]12CC[C@@H]3c4ccc(O)cc4CC[C@H]3[C@@H]1CCC2=O,0.894 ± 0.038,1.05 ± 0.057,0.995 ± 0.064,1.15 ± 0.064,1.07 ± 0.085
CCN(CC)C(C)CN1c2ccccc2Sc2ccccc21 (stereo not given),1.07 ± 0.11,1.02 ± 0.12,0.998 ± 0.045,0.927 ± 0.3,1.05 ± 0.078
O=C1c2c(O)ccc(O)c2C(=O)c2c(NCCNCCO)ccc(NCCNCCO)c21,1.09 ± 0.078,0.635 ± 0.19,0.997 ± 0.018,0.936 ± 0.03,0.436 ± 0.04
COc1ccc2cc([C@H](C)CO)ccc2c1,0.939 ± 0.0028,0.862 ± 0.17,0.9375 ± 0.0021,1.11 ± 0.035,1.04 ± 0.05
CC[C@]1(O)C[C@H]2CN(CCc3c([nH]c4ccccc34)[C@@](C(=O)OC)(c3cc4c(cc3OC)N(C=O)[C@H]3[C@@](O)(C(=O)OC)[C@H](OC(C)=O)[C@]5(CC)C=CCN6CC[C@]43[C@@H]65)C2)C1,1.01 ± 0.16,0.53 ± 0.064,1.17 ± 0.035,0.666 ± 0.091,0.713 ± 0.075
CC(C)c1c(O)ccc2c1CCC1[C@@](C)(C=O)CCC[C@]21C (stereo not given in full),1.03 ± 0.021,1.01 ± 0.031,0.965 ± 0.04,1.03 ± 0.014,1.08 ± 0.028
CC12CCCC(O)(C1)C1CC(C)(C)C1CC2 (stereo not drawn) [beta-CARYOPHYLLENE ALCOHOL],0.91 ± 0.072,1.12 ± 0.14,1 ± 0.04,1.1 ± 0.028,1.04 ± 0.028
CC(=O)OCC(=O)[C@H]1CC[C@H]2[C@@H]3CCC4=CC(=O)CC[C@]4(C)[C@H]3CC[C@]12C,0.952 ± 0.082,0.961 ± 0.13,0.974 ± 0.0014,1.11 ± 0.05,0.93 ± 0.059
Clc1ccc(CSC(Cn2ccnc2)c2ccc(Cl)cc2Cl)cc1 (stereo not given),1.01 ± 0.015,0.932 ± 0.14,0.954 ± 0.11,0.88 ± 0.035,0.952 ± 0.036
O=C(CC(=O)c1ccccc1)c1ccccc1,0.972 ± 0.069,0.82 ± 0.026,1.03,1.15 ± 0.021,1.17 ± 0.057
CN(C)c1ccc(O)c2c1C[C@H]1C[C@H]3[C@H](N(C)C)C(O)=C(C(N)=O)C(=O)[C@@]3(O)C(O)=C1C2=O,0.991 ± 0.0099,1.03 ± 0.09,0.943 ± 0.048,1.05 ± 0.042,1.08 ± 0.085
O=C(O)[C@]1(O)C[C@@H](O)[C@@H](O)[C@H](O)C1,0.982 ± 0.04,1.05 ± 0.16,0.934 ± 0.033,1.08 ± 0.16,0.923 ± 0.17
CCN(CC)CCNC(=O)c1ccc(NC(C)=O)cc1,1.01 ± 0.075,1.05 ± 0.071,1.06 ± 0.035,1.08 ± 0.028,1.14 ± 0.014
CC(C)(C(=O)O)c1ccc(C(O)CCCN2CCC(C(O)(c3ccccc3)c3ccccc3)CC2)cc1 (stereo not given),1.05 ± 0.078,0.899 ± 0.049,1.055 ± 0.0071,1.05 ± 0.028,1.13
C=C[C@@](C)(O)CCC1C(=C)CCC2[C@@](C)(CO)CCC[C@]12C (stereo not given in full),1.005 ± 0.0071,1.14 ± 0.16,1.1 ± 0.021,0.967 ± 0.017,1.01 ± 0.067
CCCC(=O)Nc1ncnc2c1ncn2[C@@H]1O[C@@H]2COP(=O)(O)O[C@H]2[C@H]1OC(=O)CCC,0.945 ± 0.055,0.957 ± 0.026,0.987 ± 0.0071,1.11 ± 0.17,1.09 ± 0.014
CN(C)CCC=C1c2ccccc2C=Cc2ccccc21,1.02 ± 0.034,0.998 ± 0.046,1.035 ± 0.0071,0.991 ± 0.042,0.969 ± 0.0085
CCCC(CCC)C(=O)O,1.03 ± 0.045,1.09 ± 0.035,0.973 ± 0.052,1.115 ± 0.0071,1.06 ± 0.078
NC1(C(=O)O)CCCC1,0.9495 ± 0.00071,1.02 ± 0.035,0.9955 ± 0.0064,1.02 ± 0.081,1.055 ± 0.0071
O=c1n(CCCN2CCN(c3cccc(Cl)c3)CC2)nc2ccccn12,1.005 ± 0.0071,0.987 ± 0.12,1.01 ± 0.014,1.08 ± 0.28,0.971 ± 0.083
COc1ccc(-c2oc3ccccc3c(=O)c2O)cc1OC,0.969 ± 0.087,0.912 ± 0.024,1.05,0.923 ± 0.0099,1.18 ± 0.028
COc1cc(C)c(C(=O)O)c(O)c1,1.05 ± 0.014,1.11 ± 0.14,1 ± 0.037,0.924 ± 0.0085,0.986 ± 0.02
CO[C@@H]1[C@H](O)[C@@H](C)O[C@@H](OC[C@H]2[C@@H]3O[C@H]3/C=C/C(=O)[C@@](C)(O)C[C@H](C)[C@H](O[C@@H]3O[C@H](C)C[C@H](OC)[C@H]3O)[C@@H](C)/C=C/C(=O)O[C@@H]2C)[C@@H]1OC [Chalcomycin],1.04 ± 0.083,1.1 ± 0.071,1.01 ± 0.048,0.869 ± 0.094,0.965 ± 0.034
C#CCCCCCCCCCCCC(O)CC(O)CO.C=CCCCCCCCCCCCC(O)CC(O)CO (stereo not given),1.015 ± 0.0071,0.974 ± 0.0099,1.01 ± 0.051,1.05 ± 0.18,0.974 ± 0.11
CC1(C)O[C@@H]2C[C@H]3[C@@H]4C[C@H](F)C5=CC(=O)C=C[C@]5(C)[C@@]4(F)[C@@H](O)C[C@]3(C)[C@]2(C(=O)CO)O1,0.955 ± 0.11,1 ± 0.093,0.975 ± 0.05,0.974 ± 0.032,0.944 ± 0.038
